About 2,200 (0.71%) of roughly 310,000 compounds showed an effect of 50% or more. Effects have a minus sign here. This excerpt belongs to a sample that is enriched for strong results.
target: human ether-à-go-go-related gene (hERG) potassium channel (human, UniProt Q12809); assay: primary screen, population patch clamp on CHO cells stably expressing hERG; higher = less effect of the substance
Sequence (Q12809 whole entry, looked up): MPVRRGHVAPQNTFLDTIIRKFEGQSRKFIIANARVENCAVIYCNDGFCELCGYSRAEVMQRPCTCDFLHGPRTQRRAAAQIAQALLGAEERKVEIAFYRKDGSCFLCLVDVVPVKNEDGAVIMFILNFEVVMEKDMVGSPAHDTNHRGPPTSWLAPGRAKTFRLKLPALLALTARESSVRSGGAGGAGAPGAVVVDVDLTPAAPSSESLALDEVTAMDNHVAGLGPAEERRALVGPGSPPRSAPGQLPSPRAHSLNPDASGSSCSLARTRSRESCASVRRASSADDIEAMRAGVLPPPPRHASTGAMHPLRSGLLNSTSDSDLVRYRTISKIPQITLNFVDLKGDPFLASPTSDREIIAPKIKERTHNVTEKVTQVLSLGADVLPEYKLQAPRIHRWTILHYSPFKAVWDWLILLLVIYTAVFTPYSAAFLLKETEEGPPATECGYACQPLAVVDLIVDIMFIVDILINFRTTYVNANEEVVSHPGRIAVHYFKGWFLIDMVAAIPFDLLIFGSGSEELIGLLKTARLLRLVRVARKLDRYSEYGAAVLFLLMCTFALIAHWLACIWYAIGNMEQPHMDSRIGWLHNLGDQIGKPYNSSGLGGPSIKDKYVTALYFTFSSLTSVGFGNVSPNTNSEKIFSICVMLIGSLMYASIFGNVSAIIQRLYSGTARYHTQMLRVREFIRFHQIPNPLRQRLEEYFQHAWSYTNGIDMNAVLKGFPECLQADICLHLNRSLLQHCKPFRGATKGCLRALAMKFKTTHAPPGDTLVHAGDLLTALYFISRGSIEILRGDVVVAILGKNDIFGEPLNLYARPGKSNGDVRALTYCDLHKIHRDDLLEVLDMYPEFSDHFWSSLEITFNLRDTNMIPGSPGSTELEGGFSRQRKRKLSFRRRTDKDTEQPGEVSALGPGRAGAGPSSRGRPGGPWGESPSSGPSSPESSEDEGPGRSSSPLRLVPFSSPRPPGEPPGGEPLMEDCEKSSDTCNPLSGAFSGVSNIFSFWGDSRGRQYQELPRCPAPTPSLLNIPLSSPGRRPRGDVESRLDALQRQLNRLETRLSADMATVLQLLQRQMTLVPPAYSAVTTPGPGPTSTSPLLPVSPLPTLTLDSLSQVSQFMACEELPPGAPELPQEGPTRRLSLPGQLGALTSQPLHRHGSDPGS

Compound | hERG current change (%, negative = inhibition) at 1uM [%]
OCCC1CN(Cc2cccn2-c2nccs2)CCN1Cc1ccccc1 (centres unmarked) | -21.7
O=c1nc2ccccc2c2n1CC(CN1CCN(c3cccc(Cl)c3)CC1)N2 (centres unmarked) | -38.9
COc1ccc(-c2nn(-c3ccccc3)cc2/C=N/Nc2ccc3ccccc3n2)cc1OC | 7.59
O=C(c1ccc(F)cc1)N1CCN(Cc2ccccc2)CC1 | 10.5
COc1ccc(C(=O)C(Sc2nnc(C)c(=O)[nH]2)c2ccc(OC)cc2)cc1 (centres unmarked) | 1.35
Cc1ccc(CC(=O)N2CCN(c3ccc([N+](=O)[O-])cc3)CC2)cc1 | -30.4
CCN(CC)c1ccc(/C=C2\C(=O)NC(=S)N(C)C2=O)o1 | 7.14
Nc1cccc2c1C(=O)N(C(=O)c1cccc(S(=O)(=O)N3CCCC3)c1)C2=O | 12.5
Cc1ccccc1CN1CCN(CC(=O)NC(C)c2ccccc2)CC1 (centres unmarked) | 3.82
Cc1c(=O)n(OCc2ccccc2)c2ccccc2[n+]1[O-] | 9.46
O=C(NC1CCCN(Cc2ccc(Cl)cc2)C1)c1c(F)ccc(F)c1F (centres unmarked) | -55.4
O=C(NCCN1CCOCC1)/C(=C\c1ccc(F)cc1)NC(=O)c1ccccc1 | -51.7
O=C(/C=C/c1cccc([N+](=O)[O-])c1)N1CCN(C(=O)c2ccco2)CC1 | -53.4
COc1ccc(Nc2nc(N)nc(CN3CCN(c4ccc(F)cc4)CC3)n2)cc1 | -19.3
CC(C)CC(C)NC(=O)c1ccc(C(F)(F)F)cc1 (centres unmarked) | 10.6
CCOc1ccccc1NC(=O)C(OC(=O)c1ccccc1)c1ccccc1 (centres unmarked) | 32.8
COc1cccc(Nc2ncc(C#N)c(N)n2)c1 | 12.9
CN1CCN(c2ccc([N+](=O)[O-])cc2NC(=O)c2ccco2)CC1 | -22.4
CC(=O)Nc1ccc(Oc2sc(C(=O)c3ccccc3)c(N)c2C#N)cc1 | 9.56
CCN1C(=O)[C@H]2[C@@H](c3ccc(Cl)cc3)N3C(=O)CN(Cc4ccccc4)C(=O)[C@@]3(C)[C@H]2C1=O | 10.9
Cc1ccc(C(=O)C(C)OC(=O)c2ccccc2[N+](=O)[O-])cc1 (centres unmarked) | 8

Compound | hERG current change (%, negative = inhibition) at 1uM [%]
CCn1cc(C2N3CC4(C)CN2CC(C)(C3)C4=O)c2ccccc21 (centres unmarked) | 4.63
COc1ccc(/C=C/CN2CCCC(CO)(Cc3cccc(Cl)c3)C2)cc1 (centres unmarked) | 3.25
Cc1cccn2c(CN[C@@H]3CCCC[C@H]3c3ccccc3)c(C(=O)N3CCOCC3)nc12 | 4.31
N#Cc1ncc(-c2ccc3c(c2)OCCOCCOCCOCCOCCO3)nc1C#N | -84.8
CCNC(=S)N1CCN(c2ccc([N+](=O)[O-])cc2)CC1 | -50.5
CCc1cc(=O)oc2c(C)c(OCC(=O)NCCCn3ccnc3)ccc12 | 5.28
O=c1c2ccccc2c(C=NCCO)c(O)n1-c1ccccc1 | 11
COc1ccc(CC(=O)Oc2cc(C)[nH]c(=O)c2[N+](=O)[O-])cc1 | 4.19
Cl.OCCN1CCN(c2nc(NCc3ccco3)c3ccccc3n2)CC1 | -39.4
COc1ccc(N/C(N)=N/c2nc(C)cc(C)n2)c(OC)c1 | -2.86
NC(=O)CN1C(=O)NC2(CCCc3sccc32)C1=O (centres unmarked) | 17
COc1ccc(OCc2cc(C(=O)NCC(C)(C)N3CCOCC3)no2)c(Cl)c1 | 0.582
O=C(c1ccc(O)cc1)c1ccc(Cl)cc1 | -3.35
Cc1ccc(S(=O)(=O)N2CCN(C(=O)c3cccs3)CC2)cc1C | 2.03
N#Cc1ccc(OCc2cccc(S(=O)(=O)N3CCOCC3)c2)cc1 | -57.3
COc1cc(S(=O)(=O)NCC2OCCc3ccccc32)ccc1-n1cnnn1 (centres unmarked) | -7.28
COc1ccccc1OCCNC(=O)/C=C/c1ccc([N+](=O)[O-])cc1 | -9.26
CC(CC(=O)O)CC(=O)NNC(=O)c1cccc(Br)c1 (centres unmarked) | 8.72
COc1ccc2c(c1)C(=O)CC(c1ccc3c(c1)OCCO3)O2 (centres unmarked) | 16.1
CCN(CC)CCNC(=O)c1ccc(NC(=O)c2ccc(Cl)c(S(=O)(=O)N3CCCCCC3)c2)cc1.Cl | 1.9
Cn1cnc([N+](=O)[O-])c1Cl | 11

Compound | hERG current change (%, negative = inhibition) at 1uM [%]
O=c1ccc2cc3c([nH]c4ccc(Br)cc43)oc-2c1O | 4.16
CCCCCn1c(CN2CCN(Cc3ccccc3)CC2)nc2c1c(=O)n(C)c(=O)n2C | -57.9
COc1ccc(-c2[nH]ncc2CN2CCN(c3ccc(F)cc3)CC2)cc1 | -4.53
Br.CC(C)(C)C(=O)CN1C2=NCCCN2c2ccccc21 | -46.9
COc1cc(N/C(N)=N/c2nc(C)cc(C)n2)c(OC)cc1Cl | -17.2
COc1ccc(Cl)cc1C(=O)N1CCC2(CC1)CC(=O)c1ccccc1O2 | -71.7
O=C(COc1ccc(Br)cc1Cl)NC1CCN(Cc2ccccc2)CC1 | -16.4
Cc1cccn2c(=O)c3cc(C(=O)NC4CCCC4)c(=N)n(CCc4ccccc4)c3nc12 | -33.8
COC(=O)c1cc(Br)c(=O)n(CCc2ccc(F)cc2)c1 | -3.04
CC1(C(=O)N2CCN(c3ccc([N+](=O)[O-])cc3)CC2)CC1(Cl)Cl (centres unmarked) | -64.3
O=C1NC(=O)C(CCc2ccncc2)(CCc2ccncc2)C(=O)N1C1CCCCC1 | -69.7
CCC(=O)N(CCCN(C)C)c1nc(-c2cc(OC)ccc2OC)cs1.Cl | -8.76
CCc1ccc(OCC(=O)O/N=C(\N)c2cccnc2)cc1 | 0.0916
CN1CCN(c2ccccc2NC(=O)c2ccc([N+](=O)[O-])cc2Cl)CC1 | 0.769
COc1ccc(CNC(=S)NC2CCCC2)cc1 | 9.23
O=C(CN1C(=O)c2ccccc2C1=O)Nc1ccccc1C(=O)NC1CCCCCC1 | 6.73
CC1(C)Cc2c(cnn2-c2ccc(F)cc2)C(NC(=O)c2cnccn2)C1 (centres unmarked) | -6.77
CC1CC(=O)Nc2ccccc2N1C(=O)Nc1ccc(F)cc1 (centres unmarked) | 9.77
N#C/C(=C\c1ccc(OCCN2CCOCC2)cc1)C(=O)Nc1ccccc1F | 12.6
CCOC(=O)CSc1nc(Cc2ccccc2)nc2ccccc12 | 3.08
CCC(=O)n1nc(-c2ccc(Cl)cc2)nc1NCc1ccccc1 | 8.9

Compound | hERG current change (%, negative = inhibition) at 1uM [%]
CC(C)N(CCNC(=O)COc1ccc2oc3c(c2c1)CCCC3)C(C)C | -52.7
CCOC(=O)C1(CCOc2ccccc2)CCN(Cc2ccc(O)c(Cl)c2)CC1 | -2.25
COc1ccc(NC(=O)CN2CCN(CC(=O)Nc3ccc(F)cc3)CC2)cc1Cl | -88.6
N#Cc1cc2c(nc1SCC(=O)NCc1ccc3c(c1)OCO3)CCCCC2 | 1.91
Cc1cnc(C(=O)NNC(=O)c2ccc(Br)cc2)cn1 | 2.55
COc1ccc(N(CC(O)CN2CCOCC2)S(=O)(=O)c2ccc(C)cc2)cc1 (centres unmarked) | -6.48
O=C(COC(=O)C1(c2ccc(F)cc2)CCCC1)Nc1ncc(C(F)(F)F)cc1Cl | 2.97
O=c1[nH]c(CN2CCN(C/C=C/c3ccccc3)CC2)nc2cc(Cl)ccc12 | -108
Cc1ccc(Nc2nc(NCCCN3CCOCC3)nc(N)c2[N+](=O)[O-])cc1C | 4.15
O=C(NC1CC2CCCC(C1)N2Cc1ccccc1)c1cccc(F)c1 (centres unmarked) | -29.8
O=S(=O)(c1ccc(Cl)cc1)N1CCN(C2CCN(Cc3ccccc3)CC2)CC1 | -59
Cc1ccc(C)c(CN2C(=O)CSc3ccc(C(=O)N4CCCC4)cc32)c1 | 5.65
CC1CC(C)CN(S(=O)(=O)c2ccc(Oc3ccc([N+](=O)[O-])cc3)cc2)C1 (centres unmarked) | 14.4
COc1ccccc1/C=C/C=N/NC(=O)c1cccs1 | 16.1
O=C(CCCC(=O)N1CCN(c2ccc([N+](=O)[O-])cc2)CC1)c1ccccc1 | -66
CCOc1ccc(NS(=O)(=O)c2ccc(NS(=O)(=O)c3ccc(SC)cc3)cc2)cc1 | 9.23
Cc1ccc(C)c(/C=C(\C(=O)O)c2ccc(S(=O)(=O)N3CCCCC3)s2)c1 | 6.97
Cc1ccc(S(=O)(=O)N/N=C/c2cc(Br)c(C)o2)cc1 | 8.23
CC(=O)C[C@H]1c2ccccc2S(=O)(=O)N1C1CCCC1 | 14.6
CC1CN(C(=O)C(Sc2ccccc2)c2ccccc2)CC(C)O1 (centres unmarked) | 5.46

From publication PMC4336329 (PLoS ONE, 2015)
